Reference: the supplement of paper PMC10849652
The full data set covers some 7,900 targets. This sample favours those with a hit. About 0.6% of all pairs of compound and target were hits. Values without a mark were called inactive.

Compound: CC[C@H](C)[C@@H](C(=O)N[C@@H]([C@@H](C)O)C(=O)N[C@@H](CC(C)C)C(=O)[C@]1(CO1)C)NC(=O)[C@H]([C@@H](C)CC)N(C)C(=O)C [epoxomicin]
Assay: log2 fold change, soluble protein after heating vs DMSO (PISA); higher = thermal stabilisation; K562 cells, 10 uM, 30 min; active = over 0.2 and 3.5 SD of the protein, either way, in both replicates (recomputed)
In short: (§1)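 K562 cells at 2×10^6 cells/mL were treated for 30 min with 10 μM compound, and aliquots were heated for 3 min over 48°C-58°C before pooling. Extraction used PBS with 0.5% NP-40 at 4°C, and soluble protein was the supernatant after 21,000xg for 90 min, measured by TMTpro 16plex LC-MS/MS with channel sums equalised. Thermal stability values, relative to control samples and from duplicates, are log2 fold changes.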

Chain of UniProt Q9Y6K0 (Q9Y6K0 whole entry, looked up): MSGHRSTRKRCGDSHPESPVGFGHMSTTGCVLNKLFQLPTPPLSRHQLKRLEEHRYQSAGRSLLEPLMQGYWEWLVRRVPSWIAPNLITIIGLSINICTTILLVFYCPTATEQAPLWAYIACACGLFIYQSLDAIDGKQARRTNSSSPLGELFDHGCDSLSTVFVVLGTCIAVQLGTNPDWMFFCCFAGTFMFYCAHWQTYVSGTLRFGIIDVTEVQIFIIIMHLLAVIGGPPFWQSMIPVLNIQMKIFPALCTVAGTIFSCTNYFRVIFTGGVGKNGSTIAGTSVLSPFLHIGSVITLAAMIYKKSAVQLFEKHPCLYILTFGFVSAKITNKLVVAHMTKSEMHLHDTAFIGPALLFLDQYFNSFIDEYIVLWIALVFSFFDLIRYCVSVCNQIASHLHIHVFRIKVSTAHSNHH
Chain of UniProt Q2TAC2 (Q2TAC2 whole entry, looked up): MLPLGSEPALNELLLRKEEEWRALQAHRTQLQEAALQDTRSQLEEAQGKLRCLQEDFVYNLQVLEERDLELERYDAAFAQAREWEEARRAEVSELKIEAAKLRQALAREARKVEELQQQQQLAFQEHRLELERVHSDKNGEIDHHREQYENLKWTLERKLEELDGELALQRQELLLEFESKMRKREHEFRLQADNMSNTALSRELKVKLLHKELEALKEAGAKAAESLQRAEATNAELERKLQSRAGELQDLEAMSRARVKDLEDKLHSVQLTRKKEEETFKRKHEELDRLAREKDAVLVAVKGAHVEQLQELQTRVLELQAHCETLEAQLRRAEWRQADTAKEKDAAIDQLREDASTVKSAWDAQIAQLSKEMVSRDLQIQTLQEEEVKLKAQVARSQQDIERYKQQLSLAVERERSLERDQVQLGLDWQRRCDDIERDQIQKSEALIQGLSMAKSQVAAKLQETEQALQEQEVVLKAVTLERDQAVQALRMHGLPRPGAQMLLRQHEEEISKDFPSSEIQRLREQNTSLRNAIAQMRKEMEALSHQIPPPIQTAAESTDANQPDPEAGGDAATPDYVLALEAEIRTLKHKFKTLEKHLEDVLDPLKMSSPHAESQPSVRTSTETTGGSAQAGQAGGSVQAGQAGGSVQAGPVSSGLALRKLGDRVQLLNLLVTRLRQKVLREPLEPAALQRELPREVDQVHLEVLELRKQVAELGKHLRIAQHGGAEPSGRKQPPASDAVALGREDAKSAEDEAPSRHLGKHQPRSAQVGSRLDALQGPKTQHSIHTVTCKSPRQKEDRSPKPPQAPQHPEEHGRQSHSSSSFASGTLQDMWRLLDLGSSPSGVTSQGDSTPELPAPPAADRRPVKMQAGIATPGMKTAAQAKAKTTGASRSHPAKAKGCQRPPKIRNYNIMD
Chain of UniProt P00915 (P00915 whole entry, looked up): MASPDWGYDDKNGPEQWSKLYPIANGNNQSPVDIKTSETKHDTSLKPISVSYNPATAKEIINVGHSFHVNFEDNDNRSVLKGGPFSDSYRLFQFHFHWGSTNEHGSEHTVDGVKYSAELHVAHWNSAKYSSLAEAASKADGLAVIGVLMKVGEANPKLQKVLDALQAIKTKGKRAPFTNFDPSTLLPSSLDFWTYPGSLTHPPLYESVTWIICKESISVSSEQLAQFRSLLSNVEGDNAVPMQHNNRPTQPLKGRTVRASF
Chain of UniProt Q8N1A6 (Q8N1A6 whole entry, looked up): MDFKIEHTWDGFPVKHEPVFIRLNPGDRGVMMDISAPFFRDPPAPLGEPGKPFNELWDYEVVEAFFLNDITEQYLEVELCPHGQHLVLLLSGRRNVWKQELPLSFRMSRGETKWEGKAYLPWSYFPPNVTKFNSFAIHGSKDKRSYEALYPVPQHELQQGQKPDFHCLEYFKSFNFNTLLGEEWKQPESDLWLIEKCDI
Chain of UniProt P35219 (P35219 whole entry, looked up): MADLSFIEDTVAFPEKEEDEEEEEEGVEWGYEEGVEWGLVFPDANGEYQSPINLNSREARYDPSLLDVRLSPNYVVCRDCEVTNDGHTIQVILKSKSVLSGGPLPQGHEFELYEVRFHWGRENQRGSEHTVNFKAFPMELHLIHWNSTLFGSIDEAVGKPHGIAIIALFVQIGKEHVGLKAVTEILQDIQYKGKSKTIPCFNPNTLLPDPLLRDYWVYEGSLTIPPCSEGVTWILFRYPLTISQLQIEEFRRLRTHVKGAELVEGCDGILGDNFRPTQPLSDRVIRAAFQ
Chain of UniProt Q9UIV1 (Q9UIV1 whole entry, looked up): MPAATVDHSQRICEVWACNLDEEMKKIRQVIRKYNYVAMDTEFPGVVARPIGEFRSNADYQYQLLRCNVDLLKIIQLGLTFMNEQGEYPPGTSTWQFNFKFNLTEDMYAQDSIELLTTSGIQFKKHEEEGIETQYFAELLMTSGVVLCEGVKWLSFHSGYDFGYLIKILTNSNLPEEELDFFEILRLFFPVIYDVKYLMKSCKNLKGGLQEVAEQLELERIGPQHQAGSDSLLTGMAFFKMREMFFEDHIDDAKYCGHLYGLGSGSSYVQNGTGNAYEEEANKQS
Chain of UniProt Q8IUI8 (Q8IUI8 whole entry, looked up): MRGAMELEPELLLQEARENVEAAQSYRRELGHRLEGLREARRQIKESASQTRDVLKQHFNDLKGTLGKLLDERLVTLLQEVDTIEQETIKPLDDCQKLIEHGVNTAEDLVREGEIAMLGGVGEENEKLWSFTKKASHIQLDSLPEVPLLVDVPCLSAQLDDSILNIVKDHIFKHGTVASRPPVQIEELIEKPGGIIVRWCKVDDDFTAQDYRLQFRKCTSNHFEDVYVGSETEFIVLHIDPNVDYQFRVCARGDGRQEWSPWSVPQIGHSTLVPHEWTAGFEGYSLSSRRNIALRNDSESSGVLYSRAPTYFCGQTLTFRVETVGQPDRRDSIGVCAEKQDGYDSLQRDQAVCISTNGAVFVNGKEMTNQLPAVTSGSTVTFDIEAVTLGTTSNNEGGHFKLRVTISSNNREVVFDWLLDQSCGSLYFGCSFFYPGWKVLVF
Chain of UniProt O95319 (O95319 whole entry, looked up): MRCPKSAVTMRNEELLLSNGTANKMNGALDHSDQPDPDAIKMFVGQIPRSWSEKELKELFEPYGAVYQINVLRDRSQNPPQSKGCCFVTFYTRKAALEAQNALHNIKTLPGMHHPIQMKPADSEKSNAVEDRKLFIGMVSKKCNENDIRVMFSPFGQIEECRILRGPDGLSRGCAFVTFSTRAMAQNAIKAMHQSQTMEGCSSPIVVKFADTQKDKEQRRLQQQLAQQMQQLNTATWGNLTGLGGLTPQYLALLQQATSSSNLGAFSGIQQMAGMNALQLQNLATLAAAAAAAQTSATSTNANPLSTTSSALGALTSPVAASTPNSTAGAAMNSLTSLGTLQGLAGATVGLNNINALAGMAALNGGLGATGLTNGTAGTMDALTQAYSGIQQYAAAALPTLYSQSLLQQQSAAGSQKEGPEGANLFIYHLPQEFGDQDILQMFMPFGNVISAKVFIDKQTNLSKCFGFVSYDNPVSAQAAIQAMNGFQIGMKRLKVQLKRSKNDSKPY
Chain of UniProt Q9NRR8 (Q9NRR8 whole entry, looked up): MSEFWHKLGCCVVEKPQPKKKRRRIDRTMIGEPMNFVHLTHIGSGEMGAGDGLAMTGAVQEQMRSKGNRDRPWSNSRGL
Chain of UniProt O15182 (O15182 whole entry, looked up): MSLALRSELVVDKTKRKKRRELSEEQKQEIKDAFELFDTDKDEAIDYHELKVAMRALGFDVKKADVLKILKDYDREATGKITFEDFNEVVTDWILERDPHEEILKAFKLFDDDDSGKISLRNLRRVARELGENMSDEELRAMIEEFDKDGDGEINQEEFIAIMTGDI
Chain of UniProt Q86X83 (Q86X83 whole entry, looked up): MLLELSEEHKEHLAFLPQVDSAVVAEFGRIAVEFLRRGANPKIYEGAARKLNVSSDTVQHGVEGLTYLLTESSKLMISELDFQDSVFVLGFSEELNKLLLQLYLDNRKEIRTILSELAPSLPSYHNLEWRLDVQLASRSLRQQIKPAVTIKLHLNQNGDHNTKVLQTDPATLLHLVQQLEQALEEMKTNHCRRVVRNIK
Chain of UniProt P19397 (P19397 whole entry, looked up): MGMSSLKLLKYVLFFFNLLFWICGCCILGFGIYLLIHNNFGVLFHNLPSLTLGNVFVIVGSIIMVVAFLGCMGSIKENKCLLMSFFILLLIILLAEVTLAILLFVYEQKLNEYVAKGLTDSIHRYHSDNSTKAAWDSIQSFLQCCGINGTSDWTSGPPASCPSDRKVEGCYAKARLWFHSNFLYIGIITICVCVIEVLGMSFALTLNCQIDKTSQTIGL
Chain of UniProt P51946 (P51946 whole entry, looked up): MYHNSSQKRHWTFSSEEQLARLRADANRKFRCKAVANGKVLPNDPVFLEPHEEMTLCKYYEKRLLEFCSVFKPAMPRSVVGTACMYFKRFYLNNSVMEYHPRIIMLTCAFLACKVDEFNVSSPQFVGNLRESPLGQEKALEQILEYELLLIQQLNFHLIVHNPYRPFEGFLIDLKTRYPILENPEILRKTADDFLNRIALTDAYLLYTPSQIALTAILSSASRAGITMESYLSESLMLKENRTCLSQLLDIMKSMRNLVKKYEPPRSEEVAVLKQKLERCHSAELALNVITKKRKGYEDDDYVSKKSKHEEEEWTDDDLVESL
Chain of UniProt Q13901 (Q13901 whole entry, looked up): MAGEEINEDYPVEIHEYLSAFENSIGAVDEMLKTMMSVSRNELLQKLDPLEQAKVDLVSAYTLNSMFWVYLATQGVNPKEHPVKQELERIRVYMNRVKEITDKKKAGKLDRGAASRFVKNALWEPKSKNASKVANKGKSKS

CLCN7 (UniProt P51798) and CCZ1 (UniProt P86791) are within 0.2 log units of each other in log2 fold change: -0.001 for the first, 0.013 for the second.

C1D (UniProt Q13901) and CNOT7 (UniProt Q9UIV1) are within 0.2 log units of each other in log2 fold change: 0.02 for the first, -0.053 for the second.

CDC42BPA isoform 6 (UniProt Q5VT25) and COMMD1 (UniProt Q8N668) are within 0.2 log units of each other in log2 fold change: 0.001 for the first, -0.071 for the second.

CETN3 (UniProt O15182) and C4orf33 (UniProt Q8N1A6) are within 0.2 log units of each other in log2 fold change: 0.042 for the first, -0.084 for the second.

CDK9 isoform 2 (UniProt P50750) and CDC25B isoform 4 (UniProt P30305) are within 0.2 log units of each other in log2 fold change: -0.06 for the first, 0.1 for the second.

CHEK1 (UniProt O14757) and CD53 (UniProt P19397) are within 0.2 log units of each other in log2 fold change: 0.055 for the first, -0.02 for the second.

CRTC2 (UniProt Q53ET0) and CDK4 (UniProt P11802) are within 0.2 log units of each other in log2 fold change: 0.098 for the first, 0.16 for the second.

CNOT1 (UniProt A5YKK6) and CPSF1 (UniProt Q10570) are within 0.2 log units of each other in log2 fold change: -0.028 for the first, -0.038 for the second.

CLUH, A0A494C0R8 and CEPT1 (UniProt Q9Y6K0) are within 0.2 log units of each other in log2 fold change: -0.017 for the first, -0.043 for the second.

CELF2 isoform 3 (UniProt O95319) and CDC42SE1 (UniProt Q9NRR8) are within 0.2 log units of each other in log2 fold change: 0.018 for the first, 0.031 for the second.

First: CDK12 (UniProt Q9NYV4)
Second: COQ9 (UniProt O75208)
Chain of UniProt O75208 (O75208 whole entry, looked up): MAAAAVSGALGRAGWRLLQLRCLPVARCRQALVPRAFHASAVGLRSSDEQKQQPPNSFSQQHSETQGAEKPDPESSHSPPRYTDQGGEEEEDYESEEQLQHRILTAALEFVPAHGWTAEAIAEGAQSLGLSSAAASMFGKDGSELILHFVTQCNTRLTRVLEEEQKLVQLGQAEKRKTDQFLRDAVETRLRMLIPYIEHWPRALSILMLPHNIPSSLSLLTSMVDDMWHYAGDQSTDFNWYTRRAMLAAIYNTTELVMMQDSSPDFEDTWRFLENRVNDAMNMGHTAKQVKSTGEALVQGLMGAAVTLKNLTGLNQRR
The log2 fold change of the first is lower: -0.363 for the first, -0.041 for the second.

COMMD2 (UniProt Q86X83) and CDK6 (UniProt Q00534) are within 0.2 log units of each other in log2 fold change: -0.088 for the first, 0.088 for the second.

CA8 (UniProt P35219) and CA1 (UniProt P00915) are within 0.2 log units of each other in log2 fold change: 0.01 for the first, 0.016 for the second.

CLSPN (UniProt Q9HAW4) and CCNH (UniProt P51946) are within 0.2 log units of each other in log2 fold change: 0.037 for the first, -0.024 for the second.

CLPP (UniProt Q16740) and CHD4 isoform 2 (UniProt Q14839) are within 0.2 log units of each other in log2 fold change: -0.056 for the first, 0.069 for the second.

CAMSAP1 isoform 3 (UniProt Q5T5Y3) and CCDC57 (UniProt Q2TAC2) are within 0.2 log units of each other in log2 fold change: 0.068 for the first, -0.059 for the second.

CHST11 (UniProt Q9NPF2) and CRLF3 (UniProt Q8IUI8) are within 0.2 log units of each other in log2 fold change: 0.011 for the first, 0 for the second.

Work on CAD (UniProt P27708) yielded a log2 fold change of 0.034.

For CASP3 (UniProt P42574), the log2 fold change was 0.273 (active).

Compound: CCn1c(C(=O)N(C2CC2)C2CC2)cc2c3c(ncn3C)c(Nc3cc(C)n(C)n3)nc21
Assay: as above
In short: as §1

CLCN7 (UniProt P51798) and CCZ1 (UniProt P86791) are within 0.2 log units of each other in log2 fold change: -0.022 for the first, -0.011 for the second.

C1D (UniProt Q13901) and CNOT7 (UniProt Q9UIV1) are within 0.2 log units of each other in log2 fold change: 0 for the first, -0.16 for the second.

CDC42BPA isoform 6 (UniProt Q5VT25) and COMMD1 (UniProt Q8N668) are within 0.2 log units of each other in log2 fold change: 0.002 for the first, -0.063 for the second.

CETN3 (UniProt O15182) and C4orf33 (UniProt Q8N1A6) are within 0.2 log units of each other in log2 fold change: 0.032 for the first, -0.034 for the second.

CDK9 isoform 2 (UniProt P50750) and CDC25B isoform 4 (UniProt P30305) are within 0.2 log units of each other in log2 fold change: 0.016 for the first, -0.031 for the second.

CHEK1 (UniProt O14757) and CD53 (UniProt P19397) are within 0.2 log units of each other in log2 fold change: -0.012 for the first, 0.004 for the second.

CRTC2 (UniProt Q53ET0) and CDK4 (UniProt P11802) are within 0.2 log units of each other in log2 fold change: -0.023 for the first, -0.018 for the second.

CNOT1 (UniProt A5YKK6) and CPSF1 (UniProt Q10570) are within 0.2 log units of each other in log2 fold change: -0.028 for the first, -0.02 for the second.

CLUH, A0A494C0R8 and CEPT1 (UniProt Q9Y6K0) are within 0.2 log units of each other in log2 fold change: 0.066 for the first, 0.039 for the second.

CELF2 isoform 3 (UniProt O95319) and CDC42SE1 (UniProt Q9NRR8) are within 0.2 log units of each other in log2 fold change: -0.027 for the first, 0.029 for the second.

CASP3 (UniProt P42574) and CDK12 (UniProt Q9NYV4) are within 0.2 log units of each other in log2 fold change: 0 for the first, -0.005 for the second.

COQ9 (UniProt O75208) and COMMD2 (UniProt Q86X83) are the same in log2 fold change: -0.022 for the first, -0.022 for the second.

CDK6 (UniProt Q00534) and CA8 (UniProt P35219) are within 0.2 log units of each other in log2 fold change: 0.043 for the first, -0.035 for the second.

CA1 (UniProt P00915) and CLSPN (UniProt Q9HAW4) are within 0.2 log units of each other in log2 fold change: 0.003 for the first, 0.062 for the second.

CCNH (UniProt P51946) and CLPP (UniProt Q16740) are within 0.2 log units of each other in log2 fold change: -0.004 for the first, -0.023 for the second.

CHD4 isoform 2 (UniProt Q14839) and CAMSAP1 isoform 3 (UniProt Q5T5Y3) are within 0.2 log units of each other in log2 fold change: -0.051 for the first, 0.033 for the second.

CCDC57 (UniProt Q2TAC2) and CHST11 (UniProt Q9NPF2) are within 0.2 log units of each other in log2 fold change: 0.036 for the first, 0.043 for the second.

CRLF3 (UniProt Q8IUI8) and CAD (UniProt P27708) are within 0.2 log units of each other in log2 fold change: -0.069 for the first, -0.169 for the second.
